Whole data set: some 33,000 sequences, median “E-score (-0.5 to 0.5)” near -0.012, cut for the highest 2% near 0.29. Many of the other results were omitted from the sample, so the highest values are more common in it than they were.
These sequences were tested against T1, Ybr033w (UniProt P38073) (assay: PBM E-score (8-mer binding enrichment) (E-score (-0.5 to 0.5)); higher = stronger / more preferred TF binding). Conditions: protein concentration: 200 nM; construct: GST-full length.
T1 sequence: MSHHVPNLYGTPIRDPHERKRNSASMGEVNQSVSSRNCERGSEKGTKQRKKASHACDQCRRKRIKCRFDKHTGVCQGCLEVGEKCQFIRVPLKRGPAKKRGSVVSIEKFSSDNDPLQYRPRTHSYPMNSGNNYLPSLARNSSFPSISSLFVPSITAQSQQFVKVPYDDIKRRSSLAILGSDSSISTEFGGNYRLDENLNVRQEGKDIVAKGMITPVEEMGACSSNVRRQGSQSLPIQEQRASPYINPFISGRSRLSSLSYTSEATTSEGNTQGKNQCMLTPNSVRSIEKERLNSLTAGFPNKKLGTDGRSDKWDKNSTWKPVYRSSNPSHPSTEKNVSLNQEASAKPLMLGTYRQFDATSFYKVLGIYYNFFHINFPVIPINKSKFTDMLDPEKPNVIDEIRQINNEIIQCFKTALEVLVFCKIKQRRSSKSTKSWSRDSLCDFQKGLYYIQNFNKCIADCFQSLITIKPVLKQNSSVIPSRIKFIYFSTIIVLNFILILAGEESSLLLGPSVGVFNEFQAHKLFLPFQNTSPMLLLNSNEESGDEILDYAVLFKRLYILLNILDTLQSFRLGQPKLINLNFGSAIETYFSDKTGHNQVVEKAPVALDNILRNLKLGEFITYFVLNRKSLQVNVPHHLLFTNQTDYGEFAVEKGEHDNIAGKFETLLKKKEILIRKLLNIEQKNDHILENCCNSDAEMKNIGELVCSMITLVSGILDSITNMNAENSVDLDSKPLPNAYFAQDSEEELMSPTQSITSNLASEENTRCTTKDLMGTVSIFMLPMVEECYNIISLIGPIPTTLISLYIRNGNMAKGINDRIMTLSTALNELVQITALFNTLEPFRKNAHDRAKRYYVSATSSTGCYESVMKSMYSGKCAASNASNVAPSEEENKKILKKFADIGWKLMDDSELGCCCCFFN
Description: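 Universal 'all 10-mer' protein binding microarrays (Agilent AMADID 015681) probed with GST-tagged S. cerevisiae TFs (full-length or DBD) made by in vitro transcription/translation (PURExpress), about 100-200 nM. Bound TF was detected with fluorescent anti-GST. Each ungapped 8-mer (which stands for itself and its reverse complement) is scored by the PBM enrichment score (E-score), a modified Wilcoxon-Mann-Whitney statistic from -0.5 to +0.5, computed with the Universal PBM Analysis Suite. Scale: above 0.35 generally sequence-specific binding.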

First: GTGATTAA
Second: CTGATTTA
The “PBM E-score” value of the first is higher: 0.291 for the first, 0.156 for the second.

Going from CGGATTAG to CTGATTAA, the “PBM E-score” value rises from -0.0597 to 0.22.

Going from TGCATTAA to GGGATTGA, the “PBM E-score” value falls from 0.256 to -0.148.

Going from ACGCATTG to AGCCCACG, the “PBM E-score” value falls from -0.0453 to -0.202.

Going from CATGGTGA to GCGATTAA, the “PBM E-score” value rises from 0.137 to 0.19.

First: GCGATTTA
Second: ACGATTTA
The “PBM E-score” value of the first is lower: 0.0771 for the first, 0.36 for the second.

Going from TCGATTAA to ACGATTAA, the “PBM E-score” value falls from 0.288 to 0.141.

First: CCGATTTA
Second: ACACCGTC
The “PBM E-score” value of the first is higher: 0.183 for the first, -0.0477 for the second.

Going from AAGCGCAT to CACCGCTA, the “PBM E-score” value falls from -0.0621 to -0.0953.

Compared with TAAACTGA, ATGGCCTG is lower in “PBM E-score” value: 0.136 for the first, -0.16 for the second.

Going from GCGATACA to ACGATACA, the “PBM E-score” value falls from 0.0586 to 0.0132.

Compared with TCGATACA, ACGGTAGC is lower in “PBM E-score” value: 0.298 for the first, -0.123 for the second.

First: ACTAGTCT
Second: ACCATCGG
The “PBM E-score” value of the first is higher: -0.0233 for the first, -0.118 for the second.

Compared with ACAACCAG, ACAACCAT is higher in “PBM E-score” value: 0.102 for the first, 0.297 for the second.

First: ACAACCAC
Second: CGTTCTGC
The “PBM E-score” value of the first is higher: 0.0628 for the first, 0.0161 for the second.

Going from GCTTATGA to AACTAACT, the “PBM E-score” value rises from -0.0277 to 0.126.

Compared with CACTAATG, CACTAATA is lower in “PBM E-score” value: 0.0973 for the first, 0.0444 for the second.

First: AACTAATC
Second: TACTAATA
The “PBM E-score” value of the first is higher: 0.192 for the first, 0.185 for the second.

Compared with AACTAATG, AACTAAAG is lower in “PBM E-score” value: 0.29 for the first, 0.231 for the second.

First: AACTAATT
Second: AACTAATA
The “PBM E-score” value of the first is lower: 0.293 for the first, 0.298 for the second.

Compared with AAATCGGC, CCACCGGA is higher in “PBM E-score” value: -0.158 for the first, 0.172 for the second.

Compared with GAGACCAA, ATCCGCTC is lower in “PBM E-score” value: 0.0622 for the first, -0.102 for the second.

First: ACGGTATG
Second: AGGCATAA
The “PBM E-score” value of the first is higher: -0.0502 for the first, -0.0986 for the second.

Compared with ATTTAGGC, CCCACCTC is lower in “PBM E-score” value: 0.117 for the first, -0.244 for the second.

First: AAATTTAG
Second: AAATTTAA
The “PBM E-score” value of the first is lower: 0.278 for the first, 0.29 for the second.

Compared with TAATTTAA, AAATTTAC is lower in “PBM E-score” value: 0.343 for the first, 0.263 for the second.

Compared with CAATTTAA, CAATTTCA is lower in “PBM E-score” value: 0.27 for the first, 0.0349 for the second.

First: TAATTTCA
Second: AAATTTCA
The “PBM E-score” value of the first is higher: 0.289 for the first, -0.0112 for the second.

Going from GAATTTAA to CGCCAGAA, the “PBM E-score” value falls from 0.0723 to 0.043.

First: ACAAGTAT
Second: AACACAAC
The “PBM E-score” value of the first is higher: 0.249 for the first, 0.116 for the second.

Compared with CCTTTCTC, CCGTCGCC is lower in “PBM E-score” value: -0.11 for the first, -0.247 for the second.

Going from CAGATAAA to ACGATAAT, the “PBM E-score” value falls from 0.194 to 0.163.

Compared with TGGATAAA, TGGATACA is lower in “PBM E-score” value: 0.391 for the first, 0.0503 for the second.

Compared with ATGATAAA, TTGATAAA is higher in “PBM E-score” value: 0.238 for the first, 0.368 for the second.

Compared with TAGATAAA, TCGATAAA is lower in “PBM E-score” value: 0.341 for the first, 0.167 for the second.

Going from AAGATAAA to AGGATAAT, the “PBM E-score” value rises from 0.257 to 0.36.

First: GTGATAAA
Second: AGGATACT
The “PBM E-score” value of the first is higher: 0.102 for the first, -0.0125 for the second.

Going from CTGCTCTC to AGCCACCA, the “PBM E-score” value rises from -0.153 to 0.0237.

Going from AGGCTCAT to ACGACCAG, the “PBM E-score” value falls from -0.0489 to -0.158.

Going from AAGATAAT to GGGATAGA, the “PBM E-score” value falls from 0.307 to -0.196.

First: AAGATAAG
Second: GGGATAAA
The “PBM E-score” value of the first is lower: 0.0844 for the first, 0.317 for the second.

Going from GGGATAAC to AGGATAAC, the “PBM E-score” value falls from 0.00039 to -0.109.

First: AAGATAAC
Second: AGGATAAA
The “PBM E-score” value of the first is lower: 0.0702 for the first, 0.427 for the second.

In the case of AGGATAAG, the “PBM E-score” value is reported as -0.0801.

From the supplement of paper PMC3334620
